Compound activity from PubChem BioAssay.
This excerpt belongs to a sample that is enriched for hits.
AMA1-RON2 inh = AMA1-RON2 (P. falciparum) interaction inhibition; 360,000 tested, 0.2% active; AlphaScreen AMA1-biotinylated RON2 peptide binding; Potency, µM (doses to about 58.2 µM), inactives show top-dose activity change, negative = inhibition, actives largely listed as inhibitors;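 note: potency is the fitted concentration of half-maximal effect; 0% = vehicle wells and -100% = peptide control; nearly all actives have a fitted effect of over 45% in size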
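AMA1 (3D7) with his tag at 25 nM final met compounds first, then biotinylated RON2 peptide at 25 nM; detection used donor plus acceptor beads, 10 µg/mL apiece, read by AlphaScreen after 30 min at room temperature.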
AmpC detergent = AmpC beta-lactamase inhibition with detergent present | AmpC hydrolysis of nitrocefin, absorbance 480 nm, 0.01% Triton | Potency, µM (titrated, usually from 114 µM), for the others: at the top dose activity change, negative = inhibition, hits mostly inhibitors | 370,000 tested, 0.041% active | AID 485294;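 note: potency is the fitted concentration of half-maximal effect; 0% = no-compound wells and -100% = no-enzyme wells; nearly all actives have a fitted effect of over 25% in size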
Target sequence (P00811 whole entry, looked up): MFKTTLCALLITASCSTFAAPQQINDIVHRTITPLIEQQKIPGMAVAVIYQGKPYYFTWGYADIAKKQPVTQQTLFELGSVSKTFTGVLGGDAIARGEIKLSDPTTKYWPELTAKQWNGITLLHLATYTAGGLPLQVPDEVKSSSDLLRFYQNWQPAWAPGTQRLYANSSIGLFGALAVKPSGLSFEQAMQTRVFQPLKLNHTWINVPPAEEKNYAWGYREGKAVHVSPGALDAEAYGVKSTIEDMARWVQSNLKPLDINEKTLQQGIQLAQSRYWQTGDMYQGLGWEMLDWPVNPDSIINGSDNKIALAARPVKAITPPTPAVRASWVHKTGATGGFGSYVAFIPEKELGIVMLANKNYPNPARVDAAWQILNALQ
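20 mM phosphate pH 7.0 + 0.01% (detergent screen) or 0.0001% Triton X-100; 5.3 nM AmpC reagent; cpd preinc 15 min RT; nitrocefin (800 uM stock) to start; A480 q20 s × 4 min; Activity was normalised to no-enzyme and no-compound control wells.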
Shiga inhibitor = Shiga toxin inhibition; 290,000 tested, 9.2% active; inhibition, % at 38.7 µM; Vero cells, Shiga toxin protein synthesis inhibition reporter; in the data active = inhibition mostly above about 28%, no sharp cut-off; inactive = mostly below about 43%; note: 0% is about no effect
AmpC inh no detg = AmpC beta-lactamase inhibition without detergent; P00811; AmpC nitrocefin hydrolysis, absorbance 480 nm, 0.0001% Triton; Potency, µM (series often up to 57.1 µM), inactives show at the highest dose activity change, negative = inhibition, hits mostly inhibitors; 330,000 tested, 0.52% active;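 note: potency is the fitted concentration of half-maximal effect; plate controls were no compound for no effect and no enzyme for full effect; nearly all actives have a fitted effect of over 20% in size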
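20 mM phosphate pH 7.0 + 0.01% (detergent screen) or 0.0001% Triton X-100; 5.3 nM AmpC reagent; cpd preinc 15 min RT; nitrocefin (800 uM stock) to start; A480 q20 s × 4 min; Activity was normalised to no-enzyme and no-compound control wells.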
SARS PLP yeast = inhibitors of SARS-CoV papain-like protease in yeast; S. cerevisiae expressing SARS-CoV PLpro, growth rescue; Potency, µM (highest dose often 32.9 µM), for the others: at the highest dose activity, positive = growth rescue, most hits filed as activators; 330,000 tested, 0.19% active; AID 485353; calls by dose curve; note: potency is the fitted concentration of half-maximal effect; 0% is about no effect; nearly all actives have a fitted effect of over 55% in size
CHX counter = affects cycloheximide protein synthesis inhibition readout, counter-screen. cell reporter, cycloheximide protein synthesis inhibition counterscreen. max response, %. 300,000 tested, 12% active; in the data active = max response mostly above about 13%, no sharp cut-off; inactive = mostly below about 14%; note: read at 38.3 µM for the half of the compounds with a filed dose; 0% is about no effect
* hit, by the source's call; ? = inconclusive; / = not tested or not shown; [ ] = remark or other dose. Unless noted, calls come from the whole dose curve; as a rule, active = well fitted curve in the direction sought with a large enough effect; inconclusive = small, poorly fitted or top-dose-only effect, or another doubt; inactive = no such curve, though single readings can be large; an effect the other way counts as inactive or inconclusive.

SMILES	AMA1-RON2 inh	AmpC detergent	Shiga inhibitor	AmpC inh no detg	SARS PLP yeast	CHX counter
OC(Cc1cccc(Br)c1)c1ncc(-c2ccccc2C(F)(F)F)[nH]1 (configuration not stated)	-3%	/	/	/	/	/
C#CCOC(=O)CCCN1C(=O)c2cccc3cccc(c23)C1=O	10%	/	/	/	/	/
N/C(CCS(=O)(=O)c1ccc(Cl)cc1)=N\OC(=O)c1ccc(Cl)cc1	-3%	6%	-7	-11%	0%	-2
Cc1ccc(-n2nc3ccc(NC(=O)c4ccc5c(c4)OCO5)cc3n2)cc1	-7%	2%	9	-24%	5%	-3
O=C(CNC1CCCCC1)N1CCC2(CC1)OCCO2	-19%	?	-13	-20%	5%	-2
Cc1ccc(NC(=O)/C(=C/c2cccc([N+](=O)[O-])c2)NC(=O)C2CCCCC2)cc1	0%	2%	-5	-26%	-2%	-1
Cn1cnc2cc(NCc3ccc(Cl)cc3)ccc21	-25%	-3%	60*	-5%	-2%	45*
CC(=N\NC(=O)c1ccccc1)/C(=N/O)C(=O)Nc1ccccc1	33%	-8%	23	-8%	-9%	-2
C=CCN1C(=O)/C(=C/c2ccccc2)S/C1=N/c1nccs1	-9%	-3%	-7	-8%	-10%	-4
COc1cccc(/C=C2\SC(=S)N(N3CCOCC3)C2=O)c1OC	?	-15%	15	-8%	-15%	23*
Cc1ccc(F)cc1C(=O)N1CCCC(c2cc(C(=O)NCc3ccc(F)cc3)no2)C1 (configuration not stated)	8%	/	/	/	/	/
COc1cc(/C=C/C(=O)NC(C)C2CC3CCC2C3)cc(OC)c1OC (configuration not stated)	-10%	-8%	101*	103%	-1%	19*
O=C(Nc1ccccc1)Nc1ccc(Br)c(Cl)c1	26%	-9%	72*	-20%	-18%	42*
Cc1ccc(-c2nc(C=Nc3ccccc3)c(O)o2)cc1	-11%	3%	85*	-35%	1%	51*
O=C(/C=C/c1ccc(F)cc1)NC(=S)NNC(=O)c1cnccn1	6%	1%	12	-9%	19%	2
Cc1cc(C(=O)CN2CCCC2)c(C)n1-c1ccc(F)cc1	5%	9%	6	-5%	1%	3
COc1ccc(NC(=O)Nc2cnccn2)cc1	2%	3%	48*	-16%	-2%	36*
COc1ccc2oc(C(=O)OCC(=O)NC3CCCC3)c(C)c2c1	15%	-5%	71*	4%	-5%	38*
CC(C)c1ccc(C(=O)NN2CCOCC2)cc1	-7%	0%	-20	9%	-3%	-1
Cc1cc(Cl)ccc1Nc1ncccc1C(N)=O	-18%	5%	69*	-31%	-40%	69*
Cc1ccc(-c2cc(C(=O)Nc3cc(C)on3)no2)cc1	-5%	0%	26	-17%	0%	-2
COc1ccc(-c2c(C(C)=O)c(C)nc3sc4c(c23)NC(c2ccccc2)NC4=O)cc1 (configuration not stated)	24%	1%	-12	-17%	3%	-2
CN1CCc2cc(O)cc3c2[C@H]1Cc1ccc(O)c(O)c1-3	10µM*	/	/	/	/	/
COc1ccc(OC)c(Nc2nc(N)c([N+](=O)[O-])c(N3CCOCC3)n2)c1	-26%	2%	-8	-7%	1%	1
S=C(NNc1cccc(Cl)c1)NC1CCCCC1	6.3µM*	-1%	40	-33%	-36%	3
SMILES	AMA1-RON2 inh	AmpC detergent	Shiga inhibitor	AmpC inh no detg	SARS PLP yeast	CHX counter
O=S(=O)(NCCc1cn2ccccc2n1)c1cccs1	-1%	?	15	2%	4%	20*
O=C(NCc1ccco1)C(c1ccncc1)N(C(=O)Cc1cccs1)c1ccccc1 (configuration not stated)	-10%	-5%	-14	1%	0%	-3
C/C(=N\NC(=S)NC(C)C)c1ccc2c(c1)OCCO2	-5%	-8%	2	-30%	?	1
COc1cccc(C(=O)Nc2c(C(N)=O)oc3ccccc23)c1	1%	?	3	7.1µM*	-9%	1
CCCN(Cc1cc2ccccc2[nH]c1=O)C(=O)c1cccc([N+](=O)[O-])c1	10%	3%	-2	-25%	2%	-3
Fc1cccc(-c2cc3nc4c(c(N5CCOCC5)n3n2)CCCC4)c1	0%	-7%	48*	-4%	-16%	52*
CC(C)(C)c1ccc(C(=O)OCCN2CCCCC2)cc1	-2%	0%	55*	13%	-3%	22*
COc1ccc(N/C=C/C(=O)C(C)(C)C)cc1	?	6%	93*	2%	-1%	31*
O=C(Nc1ccc2oc(-c3ccccc3Cl)nc2c1)c1ncn[nH]1	?	0%	113*	-16%	-8%	43*
FC(F)(F)c1ccc(Nc2nnnc3ccccc23)cc1	22%	0%	36	-3%	4%	21*
O=C(NCC1CCCO1)c1ccccc1NS(=O)(=O)c1cccc([N+](=O)[O-])c1 (configuration not stated)	2%	/	/	-14%	-1%	/
CCOC(=O)C(=CNc1cc(C)nn1C(C)(C)C)C(=O)OCC	-26%	1%	-6	46%	5%	10
Cc1cc(OCc2ccc(C(=O)NN=C3CCCC3)cc2)ccc1Cl	-2%	-13%	85*	-15%	-54%	57*
COc1ccc(CC(=O)Nc2nnc(C(C)C)s2)cc1	16%	-1%	29	-10%	0%	19*
O=C(Nc1ccccc1Cl)c1ccc2nccnc2c1	2%	-8%	67*	-13%	11%	25*
CC(C)(C)c1ccc(S(=O)(=O)Nc2ccc(Cc3ccncc3)cc2)cc1	0%	-14%	56	-20%	-34%	22*
Cc1c(/C=C/C(=O)c2cccs2)cnn1C	-4%	-2%	96*	-9%	-39%	33*
O=C(NC1CCCCC1)N(CCN1CCCC1)Cc1cc2cc3c(cc2[nH]c1=O)OCCO3	-19%	?	9	59%	3%	-3
Cc1ccc(Cl)cc1N1CCN(C(c2cccnc2)c2nnnn2C2CCCCC2)CC1 (configuration not stated)	5%	-7%	-10	-58%	-1%	-4
c1ccc2c(c1)NC1(CCCCC1)n1c-2nc2ccccc21	40%	?	71	-29%	-3%	26*
CCOc1ccccc1NC(=O)C1CCCN(S(=O)(=O)c2cccc3nsnc23)C1 (configuration not stated)	8%	?	-5	13%	8%	7
Cc1c(Cl)sn(-c2ccc(Cl)cc2)c1=O	3%	?	92*	-38%	-6%	35*
COc1ccc(C2CC(=O)N(C)c3ccccc3S2)cc1 (configuration not stated)	-3%	-5%	124*	-16%	-6%	38*
COc1ccccc1NS(=O)(=O)c1ccc(Cl)c(NC(=O)CN2C(=O)c3ccccc3C2=O)c1	-13%	-7%	0	-20%	12%	-2
Cc1ccc(NC(=O)c2ccc3c(c2)OCCO3)nc1	-5%	-17%	/	-13%	/	/
